Assay results as given in PubChem BioAssay (NCATS).
Results filed as inconclusive are left out. A call without a number means that no potency is given here. A number with no mark means an inactive call. Activity calls are given as the source filed them. Calls follow the shape of the dose curve; as a rule, active = well fitted curve in the direction sought with a large enough effect; inconclusive = small, poorly fitted or top-dose-only effect, or another doubt; inactive = no such curve, though single readings can be large; an effect the other way counts as inactive or inconclusive.

Key:
[1] = biological target: Rap guanine nucleotide exchange factor 3 (Homo sapiens) (UniProt O95398); assay: Confirmatory qHTS for antagonist of cAMP-regulated guanine nucleotide exchange factor 3 (EPAC1) (AID 1645880); also: nearly all actives have a fitted effect of over 55% in size; also: potency is read from the fitted curve at half-maximal effect
Summary of the method: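 Released BODIPY-GDP fluoresces less than Rap1-bound BODIPY-GDP; the signal is followed at 480/540 nm at 5-min intervals over 30 min, after 5 min at room temperature. Reactions contain 100 nM EPAC1, 250 nM RAP1B-BODIPY-GDP and 50 uM GDP; results are normalized to ATA and DMSO.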

[2] = biological target: Rap guanine nucleotide exchange factor 3 (Homo sapiens) (UniProt O95398); assay: Confirmatory qHTS for agonist of cAMP-regulated guanine nucleotide exchange factor 3 (EPAC1) (AID 1645881);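 also: EPAC1 catalysed release of BODIPY-GDP from Rap1B seen as fluorescence loss; nearly all actives have a fitted effect of over 75% in size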
[3] = biological target: Rap guanine nucleotide exchange factor 4 (Homo sapiens) (UniProt Q8WZA2); assay: Confirmatory qHTS for agonist of cAMP-regulated guanine nucleotide exchange factor 4 (EPAC2) (AID 1645884);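 also: nucleotide exchange releases bodipy-GDP from Rap1 and this lowers its fluorescence; nearly all actives have a fitted effect of over 65% in size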
[4] = biological target: Rap guanine nucleotide exchange factor 4 (Homo sapiens) (UniProt Q8WZA2); assay: Confirmatory qHTS for antagonist of cAMP-regulated guanine nucleotide exchange factor 4 (EPAC2) (AID 1645885); also: nearly all actives have a fitted effect of over 25% in size
[5] = biological target: Rap guanine nucleotide exchange factor 3 (Homo sapiens) (UniProt O95398); assay: Counterscreen qHTS for antagonist of cAMP-regulated guanine nucleotide exchange factor 3 (EPAC1) (AID 1645888)
Summary of the method: (§1)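 Rap1B-BODIPY-GDP 250 nM + GDP 50 uM; cpds 7-pt, final 9.74 nM–152 uM (activator mode) or from 7.32 nM upwards (inhibitor mode); RT; FI 480/540 nm at 5 and 30 min, then ± cAMP, reread.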

[6] = biological target: Tumor susceptibility gene 101 protein (Homo sapiens) (UniProt Q99816); assay: qHTS Assay for Iinhibitors of HIV-1 Budding by Blocking the Interaction of PTAP/TSG101: Hit Validation (AID 651600); also: nearly all actives have a fitted effect of over 70% in size
Summary of the method: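 Tsg101 binding domain 10 uM + FITC-PTAP peptide 50 nM (final), 10 mM HEPES pH 7.5/0.15 M NaCl/0.01% Tween 20/3 mM EDTA/0.1 mM TCEP; 20 min RT; FP read, FITC filters.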

[7] = biological target: Rap guanine nucleotide exchange factor 3 (Homo sapiens) (UniProt O95398); assay: Counterscreen qHTS for agonist of cAMP-regulated guanine nucleotide exchange factor 3 (EPAC1) (AID 1645889); also: nearly all actives have a fitted effect of over 40% in size
Summary of the method: as §1

Chain of Rap guanine nucleotide exchange factor 4 (Homo sapiens) (Q8WZA2 whole entry, looked up): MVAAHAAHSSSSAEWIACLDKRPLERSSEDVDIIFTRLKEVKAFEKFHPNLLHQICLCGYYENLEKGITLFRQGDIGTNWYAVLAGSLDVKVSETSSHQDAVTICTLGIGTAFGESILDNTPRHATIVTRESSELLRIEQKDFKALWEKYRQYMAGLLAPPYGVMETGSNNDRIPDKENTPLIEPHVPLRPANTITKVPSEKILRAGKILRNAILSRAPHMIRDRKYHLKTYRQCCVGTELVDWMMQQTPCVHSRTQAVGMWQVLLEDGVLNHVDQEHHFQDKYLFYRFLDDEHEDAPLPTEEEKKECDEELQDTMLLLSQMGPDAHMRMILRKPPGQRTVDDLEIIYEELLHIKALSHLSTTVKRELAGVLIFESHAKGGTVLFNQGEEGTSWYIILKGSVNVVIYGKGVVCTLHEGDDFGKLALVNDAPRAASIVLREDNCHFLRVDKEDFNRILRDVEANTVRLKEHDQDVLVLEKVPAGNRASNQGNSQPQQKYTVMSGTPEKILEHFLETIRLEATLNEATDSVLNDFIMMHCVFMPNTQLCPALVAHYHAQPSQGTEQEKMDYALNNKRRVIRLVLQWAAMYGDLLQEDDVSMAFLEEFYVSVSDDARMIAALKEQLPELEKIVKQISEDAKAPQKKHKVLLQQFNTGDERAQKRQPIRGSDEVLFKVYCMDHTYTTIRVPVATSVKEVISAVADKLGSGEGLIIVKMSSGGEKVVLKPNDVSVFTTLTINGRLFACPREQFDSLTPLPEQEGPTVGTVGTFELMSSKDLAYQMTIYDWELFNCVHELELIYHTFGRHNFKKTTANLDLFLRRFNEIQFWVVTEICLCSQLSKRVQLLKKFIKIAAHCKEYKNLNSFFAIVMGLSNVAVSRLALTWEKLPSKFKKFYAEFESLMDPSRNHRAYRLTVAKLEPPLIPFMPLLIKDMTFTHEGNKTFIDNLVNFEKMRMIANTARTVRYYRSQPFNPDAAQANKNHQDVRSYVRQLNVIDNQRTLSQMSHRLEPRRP
Chain of Rap guanine nucleotide exchange factor 3 (Homo sapiens) (O95398 whole entry, looked up): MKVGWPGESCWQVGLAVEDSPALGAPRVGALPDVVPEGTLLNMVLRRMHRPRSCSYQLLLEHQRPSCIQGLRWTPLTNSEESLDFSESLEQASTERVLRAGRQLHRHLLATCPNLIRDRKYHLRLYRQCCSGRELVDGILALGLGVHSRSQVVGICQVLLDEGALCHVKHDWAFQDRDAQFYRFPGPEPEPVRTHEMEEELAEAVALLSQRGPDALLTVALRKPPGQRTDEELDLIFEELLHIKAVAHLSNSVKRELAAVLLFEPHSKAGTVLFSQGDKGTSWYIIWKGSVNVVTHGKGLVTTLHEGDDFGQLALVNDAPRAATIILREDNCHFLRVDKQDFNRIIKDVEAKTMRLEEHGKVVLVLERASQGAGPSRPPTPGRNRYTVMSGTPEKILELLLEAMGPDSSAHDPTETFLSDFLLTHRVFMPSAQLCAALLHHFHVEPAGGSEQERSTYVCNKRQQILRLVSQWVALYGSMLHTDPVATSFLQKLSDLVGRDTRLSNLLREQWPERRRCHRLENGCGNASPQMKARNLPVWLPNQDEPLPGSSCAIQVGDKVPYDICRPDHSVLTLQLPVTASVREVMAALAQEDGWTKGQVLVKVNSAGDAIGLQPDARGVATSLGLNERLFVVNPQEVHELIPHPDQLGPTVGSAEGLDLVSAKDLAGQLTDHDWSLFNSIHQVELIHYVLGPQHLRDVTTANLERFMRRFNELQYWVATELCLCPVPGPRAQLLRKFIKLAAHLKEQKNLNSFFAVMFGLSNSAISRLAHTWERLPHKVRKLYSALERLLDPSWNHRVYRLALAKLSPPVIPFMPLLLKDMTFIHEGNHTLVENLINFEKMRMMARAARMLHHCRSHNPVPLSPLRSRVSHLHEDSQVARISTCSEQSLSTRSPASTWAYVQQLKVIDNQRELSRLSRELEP
Chain of Tumor susceptibility gene 101 protein (Homo sapiens) (Q99816 whole entry, looked up, the tested form may be a part): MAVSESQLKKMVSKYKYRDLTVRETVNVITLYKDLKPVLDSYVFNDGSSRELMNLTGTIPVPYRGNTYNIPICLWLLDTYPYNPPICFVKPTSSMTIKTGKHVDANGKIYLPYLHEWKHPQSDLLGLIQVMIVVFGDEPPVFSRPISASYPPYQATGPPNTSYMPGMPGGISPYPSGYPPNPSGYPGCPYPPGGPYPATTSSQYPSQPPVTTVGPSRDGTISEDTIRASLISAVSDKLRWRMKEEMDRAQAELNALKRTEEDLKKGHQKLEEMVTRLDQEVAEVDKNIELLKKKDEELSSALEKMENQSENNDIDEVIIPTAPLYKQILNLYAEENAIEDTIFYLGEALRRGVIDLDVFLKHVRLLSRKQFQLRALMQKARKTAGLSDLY

Cc1ccc(N2C(=O)NC(=O)/C(=C\C=C\c3ccco3)C2=O)cc1
Potency [1]: 42.6 µM (active)
Potency [2]: inactive
Potency [3]: inactive
Potency [4]: inactive
outcome [5]: inactive

Cc1ccc(N2C(=O)NC(=O)/C(=C\c3cc(C)n(-c4sc5c(c4C#N)CCCC5)c3C)C2=O)cc1
Potency [1]: 16.9 µM (active)
Potency [2]: inactive
Potency [3]: inactive
Potency [4]: inactive
outcome [5]: inactive

CCN(CC)C(=O)Cn1cc(C=C2C(=O)N(C)C(=O)N(C)C2=O)c2ccccc21
Potency [6]: inactive
Potency [1]: 79.4 µM (active)
Potency [2]: inactive
activation [3]: 4.19% [at 17.1 µM, percent relative to cAMP agonist control]
activity change, negative = inhibition [4]: 3.22% [at 12.7 µM]
activity change, negative = inhibition [5]: -5.5% [at 30.8 µM]

CCOC(=O)[C@]12Cc3cc(OC)ccc3[C@H]1N(Cc1ccccc1)C(=O)c1cc(F)c(F)cc12
Potency [1]: inactive
Potency [2]: inactive
Potency [3]: inactive
Potency [4]: inactive
outcome [5]: inactive

Cn1cccc1/C=C1/C(=O)NC(=S)N(Cc2ccc(F)cc2)C1=O
Potency [1]: 31.6 µM (active)
Potency [2]: inactive
activation [3]: 0.836% [at 17.1 µM, percent relative to cAMP agonist control]
activity change, negative = inhibition [4]: -22.8% [at 12.7 µM]
activity change, negative = inhibition [5]: -2.5% [at 30.8 µM]
activation [7]: 10.8% [at 30.8 µM]

CCC(=NCCCO)c1c(O)n(-c2ccc(OC)cc2)c(=O)[nH]c1=O
Potency [1]: inactive
Potency [2]: inactive
activation [3]: 2.6% [at 17.1 µM, percent relative to cAMP agonist control]
activity change, negative = inhibition [4]: -12.3% [at 12.7 µM]
activity change, negative = inhibition [5]: -14.3% [at 30.8 µM]
activation [7]: -4.42% [at 30.8 µM]

CCCSc1nc2ccccc2c(=O)n1-c1ccccc1OC
Potency [1]: inactive
Potency [2]: inactive
Potency [3]: inactive
activity change, negative = inhibition [4]: 34.1% [at 12.7 µM]
outcome [5]: inactive

N#CC(C#N)=NNc1ccc(S(N)(=O)=O)cc1
Potency [1]: 44.7 µM (active)
Potency [2]: inactive
activation [3]: 3.48% [at 17.1 µM, percent relative to cAMP agonist control]
activity change, negative = inhibition [4]: 1.67% [at 12.7 µM]
activity change, negative = inhibition [5]: -8.77% [at 30.8 µM]
